Screening data deposited in PubChem BioAssay by several laboratories.
Compounds with a hit are over-represented: about 2.2% of the library has one in this group of screens.
GRK2 aptamer HTS: compounds blocking aptamer binding on GRK2 – biochemical, human GRK2, bead flow cytometry, HTS, primary screen; hit rate 0.59% among 330,000; FAM-aptamer displacement from GRK2; inhibition of aptamer binding, % at 10 µM; AID 488847, 2010;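 active = inhibition of aptamer binding above 40%, roughly 3 SD of noise, on plates passing a quality check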;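 also: median bead fluorescence of bound FAM aptamer so fluorescent compounds give negative values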
TMEM16A inh: TMEM16A chloride channel inhibitors, primary screen, cell-based, HTS | Anoctamin-1 (Mus musculus), Q8BHY3 | HEK293 TMEM16A/YFP iodide influx fluorescence, ionomycin | normalized B-score (activity score, 25-100; higher = stronger inhibition) at 10 µM | hit rate 1.2% among 310,000;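 active = ratio plate-corrected score three or more library SD toward inhibition, starting fluorescence score within five deviations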;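 also: score derived from kinetic fluorescence span divided by baseline fluorescence per well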
NOD2 RIPK2 PPI: NOD2-RIPK2 binding disruptors in cells, primary screen, fluorescence, CHO cells, BLA complementation. Receptor-interacting serine/threonine-protein kinase 2 (Homo sapiens), O43353. CCF4 ratio. inhibition, % at 4.98 µM. hit rate 0.38% among 360,000. AID 624267, 2012; in the data active = inhibition above about 21%;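 also: 0% = vehicle only and 100% = reference blocker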
ANO1 activ: TMEM16A chloride channel activators or potentiators, primary screen, cell-based, HTS; Anoctamin-1 (Mus musculus), Q8BHY3; HEK293 TMEM16A/YFP-H148Q/I152L, iodide quench fluorescence; stronger effect = lower value; B-score at 10 µM; hit rate 0.3% among 340,000;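 active = fluorescence-ratio B-score plate-corrected deviation score at least 3 library SD below zero, with starting fluorescence score within 5 deviations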;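 also: channel opened by trigger with iodide after compound preincubation; score built on the fluorescence ratio of max minus min over baseline; more negative score means more quench and so TMEM16A activation or potentiation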
TLR4-MyD88 BLA: inhibitors of TLR4-MyD88 association in cells, primary screen, cell-based, HeLa CL3-4, BLA complementation, FRET ratio. Toll-like receptor 4 (Homo sapiens) + Myeloid differentiation primary response protein …. HeLa CL3-4 TLR4/MyD88 BLA complementation. inhibition, % at 8.4 µM. hit rate 0.18% among 200,000; in the data active = inhibition above about 25%;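 also: 0% = vehicle and 100% = reference inhibitor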
TLR9-MyD88 block: inhibitors of TLR9-MyD88 association in cells, primary screen, cell-based, CHO, BLA complementation, fluorescence; Toll-like receptor 9 (Homo sapiens) + Myeloid differentiation primary response protein …; CCF4 FRET ratio; inhibition, % at 4.98 µM; hit rate 0.21% among 340,000; AID 504734, 2011;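 active = inhibition above the mean over all tested compounds plus 3 SD, cut at about 21% in these data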;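 also: 0% = DMSO only wells and 100% = clavulanate BLA inhibitor control wells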
GRK2 CP1: GRK2 aptamer-displacing inhibitors, retest, confirmation, biochemical, cherry pick 1, bead flow cytometry; shares compounds with GRK2 aptamer HTS; bead-bound GRK2, FAM-aptamer displacement; aptamer displacement, % at 10 µM; hit rate 4% among 2,000; AID 504451, 2011;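 active = aptamer displacement above 40%, near three times the noise of non-fluorescent compounds, on plates passing quality checks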;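 also: negative values mostly reflect intrinsic compound fluorescence rather than true enhancement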
FAM quench CP1: quenches fluorescent RNA aptamer, GRK2 hit artifact | shares compounds with GRK2 aptamer HTS | fluorescence response (% of DMSO), % at 10 µM | 2,000 tested, under 10 active | Carboxyfluorescein RNA aptamer on beads, flow cytometry quenching; stronger effect = lower value;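 active = compounds that quench the bead-bound fluorescent RNA probe, cutting fluorescence to under half of the solvent control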;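 also: counterscreen run without GRK2 so only probe quenching by compound is measured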
GRK2 CP2: GRK2 aptamer-displacing inhibitors, hit retest, confirmation, biochemical, cherry pick 2, bead flow cytometry. shares compounds with GRK2 aptamer HTS. bead-bound GRK2, FAM-aptamer displacement. inhibition of aptamer binding, % at 10 µM. 360 tested, under 10 active. AID 504782, 2011;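 active = inhibition of aptamer binding above 40%, about triple the noise seen with nonglowing compounds, on plates passing quality control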;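 also: negative values mostly come from compounds that fluoresce themselves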
FAM quench SP: quenches fluorescent RNA aptamer, GRK2 hit artifact; shares compounds with GRK2 aptamer HTS; 360 tested, under 10 active; carboxyfluorescein RNA aptamer beads, flow cytometry quenching; stronger effect = lower value; AID 588494; fluorescence response vs DMSO, % at 10 µM;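 active = response vs DMSO under 50%, meaning signal dropped by over half, treated as fluorescence quencher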;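 also: labelled aptamer on streptavidin beads without GRK2 as a quench counter-screen; 100% = bead fluorescence of DMSO wells and lower means quenching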
Numbers without * were called inactive; i = inactive; nt = no result given.

SMILES	GRK2 aptamer HTS	TMEM16A inh	NOD2 RIPK2 PPI	ANO1 activ	TLR4-MyD88 BLA	TLR9-MyD88 block	GRK2 CP1	FAM quench CP1	others
Cc1ccc(S(=O)(=O)c2cc3c(=O)n4cccc(C)c4nc3n(Cc3ccncc3)c2=N)cc1	2	i	-10	i	nt	15	nt	nt
CCCc1c(Cc2cccc(F)c2)ncn1Cc1cccc(-c2ccccc2)c1	nt	nt	-9	nt	nt	nt	nt	nt
CC1=C(C(=O)Nc2cc(C(=O)N(C)Cc3ccccc3)ccc2C)SCCO1	2	i	-9	i	nt	-3	1	102
O=C1NC[C@@H](CCCCN2C[C@H](Cc3ccc(O)cc3)N(Cc3ccccc3)C(=O)C2=O)N(Cc2ccccc2)C1=O	nt	nt	-7	nt	nt	nt	nt	nt
O=[N+]([O-])c1cc(C(F)(F)F)ccc1Sc1ccc2ccccc2n1	39	i	-7	i	11	-6	-1	84
COc1ccc(CCNS(=O)(=O)c2ccc3c(c2)CCCC3)cc1OC	42*	nt	-2	i	nt	0	nt	nt	GRK2 CP2=18;FAM quench SP=101
CN(C)/C=C/C=C1C(=O)CCCC1=O	42*	i	-5	i	1	4	11	102
COCC(=O)Oc1cc(-c2ccc(C)cc2C)c(OC(=O)COC)c(-c2ccc(C)cc2C)c1	nt	nt	-2	nt	nt	-5	nt	nt
Clc1c2c(nc3ccccc13)CCC2	1	i	-5	i	nt	4	nt	nt	GRK2 CP2=-8;FAM quench SP=126
O=C(COc1ccc(/C=N/NC(=O)c2cc3ccccc3o2)cc1Cl)Nc1ccccc1	54*	i	-13	i	-2	-2	23	123
Cc1ccc(S(=O)(=O)N2CCCCC2)cc1NC(=O)CSc1ncnc2ccccc12	17	i	7	i	-2	2	nt	nt
N#Cc1c(N2CCN(C(=O)c3ccccc3)CC2)nc(-c2ccccc2)c2c1CCCC2	1	i	1	i	2	-9	nt	nt
O=C(CSc1nncs1)N1CCN(C(=O)c2ccco2)CC1	81*	i	0	i	nt	4	-1	100
O=C(Nc1cccnc1)c1ccccc1Oc1ccccc1	0	i	4	i	-8	-9	nt	nt
Cc1c(C(=O)NCc2ccc(C(C)C)cc2)sc(=O)n1Cc1ccc(S(=O)(=O)N(C)C)cc1	nt	nt	-7	nt	nt	nt	nt	nt
CCNc1ccc(S(=O)(=O)N(C)C)cc1[N+](=O)[O-]	66*	i	-6	i	0	7	-3	97
O=C1C2C(c3cccc(/C=C/c4ccccc4)c3)CC=CC2C(c2ccc3ccccc3c2)N1Cc1ccccc1 (centres undefined)	0	i	0	i	nt	-10	0	107
COc1ccc(CNC(=O)COC(=O)CCn2c(C)csc2=O)cc1OC	0	i	-6	i	nt	5	nt	nt
Cc1coc2c(C)c3oc(=O)c(CCC(=O)NCCCN4CCOCC4)c(C)c3cc12	0	i	-1	i	nt	-8	-1	97
CCCCn1c(SCc2nc3ccccc3s2)nc2ccccc2c1=O	0	i	0	i	-3	2	nt	nt
Cc1nc2ccc(NC(=O)c3cccc(C(F)(F)F)c3)cc2o1	2	i	-20	i	1	-5	nt	nt
COc1ccc(CNC(=O)[C@@H](NC(=O)C2CCN(S(=O)(=O)c3ccc(C)cc3)CC2)C(C)C)cc1OC	0	i	-12	i	nt	-1	nt	nt
COc1ccccc1N1CCN(/N=C(\C)c2ccccc2O)CC1	55*	i	-1	i	nt	-8	-1	100
CCOc1ccc(S(=O)(=O)NCCC(=O)NCC(c2ccc(OC)cc2)N2CCCCC2)cc1 (centres undefined)	0	i	11	i	nt	0	nt	nt
Cc1cc(C)c(NC(=O)CN2C(=O)NC3(CCc4ccccc43)C2=O)c(Cl)c1 (centres undefined)	0	nt	0	i	nt	10	nt	nt
SMILES	GRK2 aptamer HTS	TMEM16A inh	NOD2 RIPK2 PPI	ANO1 activ	TLR4-MyD88 BLA	TLR9-MyD88 block	GRK2 CP1	FAM quench CP1	others
CCc1cccc(CC)c1N1C(=O)COCC1=O	nt	nt	-2	nt	nt	-7	nt	nt
CCC(C)(C)NC(=O)c1ccc2c(c1)S(=O)(=O)c1ccccc1C2=O	54*	i	-13	i	0	7	-1	99
CC1CCCC(NC(=O)COC(=O)c2cc(S(=O)(=O)N3CCOCC3)ccc2F)C1C (centres undefined)	60*	nt	0	i	nt	3	1	102
CN(C(=O)CCN1C(=O)/C(=C/c2ccccc2)SC1=S)C1CCS(=O)(=O)C1 (centres undefined)	72*	i	1	i	nt	-11	0	99
O=C(CSCc1ccc(Cl)cc1)Nc1ccc(S(=O)(=O)N2CCOCC2)cc1	3	i	3	i	16	-4	nt	nt
COc1ccccc1CNC(=O)c1cccc(S(=O)(=O)N2CCN(c3ccc(F)cc3)CC2)c1	1	nt	-5	i	nt	4	-2	101
CC(C)CCNC(=O)CCn1c(=S)oc2ccccc21	43*	i	-12	i	-10	7	1	97
C=CCn1c(N)cc(=O)nc1SCC(=O)N1CCN(c2ccc(F)cc2)CC1	56*	i	-6	i	-5	7	-5	104
Cc1nc(C(F)(F)F)ccc1C(=O)N1CCCCCC1(C)C(=O)NCC(C)C (centres undefined)	nt	nt	-4	nt	nt	nt	nt	nt
